Compounds without any hit were thinned out: in the full panel of roughly 83,000, 20% have a hit.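 Cells were grown in 96-well plates and exposed to the test compound at a single concentration for 48 hours; results are reported as percent growth, with values below 10 considered active.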 Values without a mark were called inactive. Calls of active or inactive are those of the source.

One assay relates to LOX IMVI melanoma. Nature of the assay: NCI-60 one-dose screen, 48 h (100 = growth as untreated, 0 = no growth, -100 = all killed). The following applies: 10 µM unless noted.
Turning to `CCCCCCCCCCCCCCCCCCOc1ccc(CC(=O)OCC[N+](C)(C)C)cc1`, the growth is 91.1%. As for `COc1ccc([C@H]2c3cc(OC)c(OC)cc3C=C(C=O)C2CO)cc1OC` (some centres not stated), the growth was 46.3%. Take `Cc1nn(-c2ccccc2)c(-n2ccnc2)c1/C=N/Nc1nc(-c2ccc(Cl)c(Cl)c2)cs1`: the growth is 20.1%.

On to `Cc1ccc2c(n1)C(=O)C(Cl)=C(Nc1ccccc1C(C)C)C2=O`, for which the growth is 14.7%. In the case of `Cc1cccc2c3c(sc12)C(c1ccc(Cl)cc1)C(C#N)=C(/N=C/c1ccc(Cl)cc1)O3` (configuration not stated), the growth was 20.9%.

`Cc1ccc2c(-c3cc(-c4ccccc4)nc(N)c3C#N)cc(=O)oc2c1`: the growth was 91.8%. Still for that read-out and setting: next, `Cc1ncc(C(=O)Nc2ccc(CN3CCN(C)CC3)c(C(F)(F)F)c2)cc1C#Cc1ccc(N)nc1`: -94.9% (active); `COc1ccc(CN2c3ccccc3Sc3ccccc32)c(F)c1`: 52.7%. In the case of `COc1ccc(-c2ncnc3c2ncn3CC#CCCl)cc1`, the growth was -31.7% (active). Regarding `COc1ccc(C(=O)C[C@]2(O)C(=O)Nc3c(Cl)ccc(Cl)c32)cc1`, the growth was 45.9%. Take `c1ccc2c(-c3nc(-c4c[nH]c5ccncc45)cs3)c[nH]c2c1`: the growth is -76% (active). In the case of `C=CCNc1ccc2c3c(cccc13)C(=O)N(N1C(=O)c3cccc4cccc(c34)C1=O)C2=O`, the growth is 90.8%. Turning to `N#Cc1c(-c2ccccc2)nc(SCC(=O)Nc2nc(-c3ccc(Cl)cc3)cs2)[nH]c1=O`, the growth was 100%. As for `COc1cc(C(=O)/C=C/c2c(Cl)nc3sccn23)cc(OC)c1OC`, the growth was 63.8%. With `COc1ccc(-c2cc(-c3ccc(Cl)cc3)c(C#N)c(=O)n2CCCCCC(=O)Nc2ccccc2N)cc1`, the growth is -54.2% (active). Regarding `COc1cccc(/C=C2\C=C(c3ccccc3)N(Cc3ccccc3)C2=O)c1`, the growth is 49.2%. With `CCOC(=O)c1cn2ncnc(Oc3ccc(NC(=O)NCCN(C)C)c(Cl)c3)c2c1C`, the growth was 10.3%. With `COc1ccc(N2C(=O)C(Oc3ccccc3)C2c2ccc(C)cc2)cc1` (configuration not stated), the growth was 98.1%. Still for that read-out and setting: to `O=[N+]([O-])c1ccc(Cl)c(-c2cc(CCCCO)on2)c1` belongs 97.6%; to `COc1cccc2nc3n(c12)C(c1c(F)cccc1F)SC3` (configuration not stated), 93.1%; to `Cc1ccc(S(=O)(=O)N/N=C/C2(c3ccccc3)CC2)cc1`, 96.9%.

A further assay relates to SK-MEL-28 melanoma. The assay is described as above. The following applies: 10 µM unless noted.
Take `COC1=C(C)C(=O)c2c(c(CCCl)c3n2CCC3O)C1=O` (configuration not stated): the growth was -27.7% (active).

Regarding `Oc1ccc(C#CCOc2ccccc2)cc1CNCCN(Cc1ccccn1)Cc1ccccn1`, the growth was 32.9%. Same read-out and setting: next, `CCc1nnc(NC(=O)c2nnn(-c3ccccc3)c2-c2ccco2)s1`: 95.1%; `CNc1nc2c(s1)C(c1cccc(F)c1)CC(=O)N2` (configuration not stated): 103%.

Take `CC(=O)O.CN1[CH-]N(Cc2ccc(C#N)cc2)c2ccccc21.[Ag+]`: the growth was 95.3%. As to `O=C(Nc1ccc(F)cc1F)c1cc(F)ccc1O`, the growth was 21.9%. For `CCc1ccc(Oc2c(-c3ccc(OCc4ccc(Cl)cc4)cc3O)nn(C)c2C(F)(F)F)cc1`, the growth was 20.1%. For the compound `CCC(=O)Nc1ccc(-c2nc(-c3cccc(OC)c3)c(-c3ccnc(Br)c3)[nH]2)cc1`, the growth is 66%. Same read-out and setting: to `CC/C=C\C[C@@H](O)C/C=C1/C(=O)C=C[C@H]1C/C=C\CCCC(=O)OC` belongs -32.8% (active); to `CC(=O)CC(c1ccccc1)c1c(C)[nH]c2ccccc12` (configuration not stated), 102%. Take `Cc1nc2cnc(N)c(C#Cc3cncc(C(=O)Nc4ccc(CN5CCN(C)CC5)c(C(F)(F)F)c4)c3)c2nc1C`: the growth was -26.8% (active). Same read-out and setting: next, `COc1ccc(-c2nc(NCCO)[nH]c(=O)c2C#N)cc1`: 108%; `COc1ccn2c(C(C)=O)cc(C(=O)c3ccc4c(c3)Sc3ccccc3N4)c2c1`: 46.7%; `O=C1CCC(C(=O)NCCNCCNC(=O)C2CCC(=O)N2)N1` (configuration not stated): 112%. As to `C(=N/Nc1ncnc2nc[nH]c12)/c1ccccn1`, the growth is 49.1%.

For the compound `CCCCCCCCCCCCCCCCCCOc1ccc(CC(=O)OCC[N+](C)(C)C)cc1`, the growth is 103%. Regarding `COc1ccc([C@H]2c3cc(OC)c(OC)cc3C=C(C=O)C2CO)cc1OC` (some centres not stated), the growth is 55.3%. In the case of `Cc1nn(-c2ccccc2)c(-n2ccnc2)c1/C=N/Nc1nc(-c2ccc(Cl)c(Cl)c2)cs1`, the growth is 58.1%.

With `Cc1ccc2c(n1)C(=O)C(Cl)=C(Nc1ccccc1C(C)C)C2=O`, the growth is 65.8%. In the case of `Cc1cccc2c3c(sc12)C(c1ccc(Cl)cc1)C(C#N)=C(/N=C/c1ccc(Cl)cc1)O3` (configuration not stated), the growth was 58.1%. As to `Cc1ccc2c(-c3cc(-c4ccccc4)nc(N)c3C#N)cc(=O)oc2c1`, the growth was 105%. With `Cc1ncc(C(=O)Nc2ccc(CN3CCN(C)CC3)c(C(F)(F)F)c2)cc1C#Cc1ccc(N)nc1`, the growth is -46.2% (active). On to `COc1ccc(CN2c3ccccc3Sc3ccccc32)c(F)c1`, for which the growth is 53%. In the case of `COc1ccc(-c2ncnc3c2ncn3CC#CCCl)cc1`, the growth was 86.7%.

`COc1ccc(C(=O)C[C@]2(O)C(=O)Nc3c(Cl)ccc(Cl)c32)cc1`: the growth was 60.4%. On the same count and under the same terms, to `c1ccc2c(-c3nc(-c4c[nH]c5ccncc45)cs3)c[nH]c2c1` belongs -89.8% (active). Still for that read-out and setting: to `C=CCNc1ccc2c3c(cccc13)C(=O)N(N1C(=O)c3cccc4cccc(c34)C1=O)C2=O` belongs 108%; to `N#Cc1c(-c2ccccc2)nc(SCC(=O)Nc2nc(-c3ccc(Cl)cc3)cs2)[nH]c1=O`, 101%; to `COc1cc(C(=O)/C=C/c2c(Cl)nc3sccn23)cc(OC)c1OC`, 93.6%. Consider `COc1ccc(-c2cc(-c3ccc(Cl)cc3)c(C#N)c(=O)n2CCCCCC(=O)Nc2ccccc2N)cc1`, for which the growth was 60.5%.

For the compound `COc1cccc(/C=C2\C=C(c3ccccc3)N(Cc3ccccc3)C2=O)c1`, the growth is 79.9%. Consider `CCOC(=O)c1cn2ncnc(Oc3ccc(NC(=O)NCCN(C)C)c(Cl)c3)c2c1C`, for which the growth was 37.6%. Still for that read-out and setting: to `COc1ccc(N2C(=O)C(Oc3ccccc3)C2c2ccc(C)cc2)cc1` (configuration not stated) belongs 99.5%; to `O=[N+]([O-])c1ccc(Cl)c(-c2cc(CCCCO)on2)c1`, 107%; to `COc1cccc2nc3n(c12)C(c1c(F)cccc1F)SC3` (configuration not stated), 112%. For `Cc1ccc(S(=O)(=O)N/N=C/C2(c3ccccc3)CC2)cc1`, the growth is 106%.

These data come from PubChem BioAssay (NCI).
